The values that follow come from PubChem BioAssay.

Active and inactive are the calls of the source.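 The calls were made as follows, unless noted: active = fluorescence slope after compound addition differing from the mean of all screened samples at 99.7% confidence, in either direction; inactive = the rest.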

The nature of assay [1]: inhibitors of TNFa-induced NFkB p65 translocation, primary screen, imaging, HUVEC, MLSMR starter and 10KST1 sets (AID 438;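 active = inhibition above 20% together with a positive visual image hit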;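 also: compound added about 3h40 before a 20 min TNFalpha stimulation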;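 as to inhibition: signal is the nuclear over cytoplasmic p65 intensity ratio per well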). The following applies: HUVEC TNFa-induced p65 nuclear translocation; cell count: measured here: nuclei count (cytotoxicity indicator), at 2.08 µM; inhibition: at 2 µM, stronger effect = higher value, 0% TNFa-plus-vehicle, 100% no-TNFa wells.
A short description of assay [2]: reduction of polyQ htt aggregates in cells – imaging, exon1htt(103Q)mCFP cells, high-content imaging, primary screen (AID 483;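 active = visual image review flags a hit and inhibition of aggregation exceeds 20%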;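 also: compound exposure lasted 3 days before fixation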;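 as to nuclei count: percent of the per-plate median nuclei count of sample wells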). Conditions: exon1htt(103Q)mCFP cell line, aggregate imaging, at 2 µM; inhibition of aggregation: stronger effect = higher value; nuclei count: measured here: cell count, toxicity.
The nature of assay [3]: endothelial E-selectin expression blockers – imaging, HUVEC, immunofluorescence, MLSMR starter and 10KST1 sets, primary screen (AID 487;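 active = visually confirmed hit in the image check and inhibition above 20%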;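 as to inhibition: signal is fraction of cell area covered by stained E-selectin grains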;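 as to nuclei count: 100% = median nuclei count of all wells on the same plate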). Conditions: HUVEC TNFalpha-induced E-selectin immunofluorescence imaging, at 2 µM; inhibition: stronger effect = higher value; nuclei count: measured here: cell number, toxicity.
The target in assay [4] is Voltage-gated potassium channel subunit beta-2 (Rattus norvegicus) (UniProt P62483). Description: inhibitors of rat Kvbeta2 reductase activity – biochemical, NADPH fluorescence, primary screen (AID 622;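 active = fluorescence slope higher than the sample average by over 3 SD, cut at about -0.22 in these data, passing the limit was not always enough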;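 also: slope of raw intensity against log time taken from 70 to 1610 s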). The following applies: recombinant KvBeta, 4-cyanobenzaldehyde reduction, at 10 µM, stronger effect = higher value.
Assay [5] has the same target. In words: enhancers of rat Kvbeta2 NADPH turnover – biochemical, NADPH fluorescence, primary screen (AID 623;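 active = NADPH fluorescence slope more negative than the mean of all samples by about 3 SD, 99.7% confidence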;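 also: fluorescence intensity change per second fitted from 20 to 320 s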). Conditions: Recombinant KvBeta, NADPH fluorescence decrease slope, 10 min; at 10 µM; stronger effect = lower value.
Assay [6] deals with Alpha-2C adrenergic receptor (Homo sapiens) (UniProt P18825). Description: compounds altering alpha2C-coupled GIRK flux – cell-based, HEK293 alpha2C/GIRK1/2, thallium flux, primary screen (AID 624).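 Also: slope of fluorescence ratio to pre-addition baseline per second over 15 to 24 s.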 Conditions: thallium flux BTC fluorescence, at 10 µM, actives lie on both sides.
Assay [7] is described as follows: blockers of RIG-like receptor reporter activation – cell-based, Sendai virus stimulus, luciferase, 10K MLSCN set, TLR/RLR signaling modifier project, primary screen (AID 602276;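 active = inhibition at or above 50% at 10 µM; inactive = inhibition below 50%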;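 also: firefly luciferase from ISG56 promoter only with Renilla not read in this screen; 0% = Sendai virus plus DMSO and 100% = medium plus DMSO without virus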). Conditions: HEK293 RL24 IRF3 luciferase reporter, at 10 µM, stronger effect = higher value.
Assay [8] is described as follows: TLR3 IRF3 reporter activation blockers – cell-based, poly I:C stimulus, luciferase, 10K MLSCN set, primary screen (AID 602277;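 active = inhibition of the reporter signal at or above 50%; inactive = inhibition below 50%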). The following applies: HEK293-TLR3 RL24 IRF3 luciferase reporter, at 10 µM, stronger effect = higher value.

Voltage-gated potassium channel subunit beta-2 (Rattus norvegicus), sequence (P62483 whole entry, looked up): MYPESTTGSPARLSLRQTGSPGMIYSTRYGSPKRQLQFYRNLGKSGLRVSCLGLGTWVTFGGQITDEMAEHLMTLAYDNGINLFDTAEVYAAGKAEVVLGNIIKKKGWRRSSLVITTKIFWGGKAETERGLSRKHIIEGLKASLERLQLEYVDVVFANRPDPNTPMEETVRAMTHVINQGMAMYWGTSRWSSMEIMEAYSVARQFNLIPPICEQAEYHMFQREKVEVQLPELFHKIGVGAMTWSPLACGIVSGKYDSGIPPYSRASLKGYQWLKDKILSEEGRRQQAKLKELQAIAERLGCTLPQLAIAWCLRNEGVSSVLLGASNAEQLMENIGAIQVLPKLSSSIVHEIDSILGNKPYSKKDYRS
Alpha-2C adrenergic receptor (Homo sapiens), sequence (P18825 whole entry, looked up): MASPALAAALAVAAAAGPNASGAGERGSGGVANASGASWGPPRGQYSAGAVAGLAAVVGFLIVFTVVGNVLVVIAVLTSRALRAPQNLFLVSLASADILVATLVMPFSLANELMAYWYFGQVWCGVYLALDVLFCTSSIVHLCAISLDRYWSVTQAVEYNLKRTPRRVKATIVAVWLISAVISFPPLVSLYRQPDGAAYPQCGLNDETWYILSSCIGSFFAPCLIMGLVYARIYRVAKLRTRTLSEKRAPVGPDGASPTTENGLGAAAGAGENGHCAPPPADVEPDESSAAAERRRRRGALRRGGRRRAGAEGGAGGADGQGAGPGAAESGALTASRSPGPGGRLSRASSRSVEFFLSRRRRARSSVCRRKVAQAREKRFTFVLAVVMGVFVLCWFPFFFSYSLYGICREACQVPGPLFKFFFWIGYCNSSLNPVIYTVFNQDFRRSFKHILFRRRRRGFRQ

Regarding `CCc1nnc(NC(=O)COC(=O)CN2C(=O)c3ccccc3C2=O)s1`, the cell count in assay [1] is 375. The inhibition (commonly the drop in the measured response relative to a control, in per cent) in assay [1] was 4.7% (inactive); in assay [3], 4.5% (inactive); in assay [7], -1.09% (inactive); in assay [8] it was 12.5% (inactive). The inhibition of aggregation in assay [2] is 7.1% (inactive). For the same molecule, the nuclei count came to 91.2% in assay [2] and 84.7% in assay [3]. In assay [4], the fluorescence slope is -0.53 (inactive). In addition, the NADPH fluorescence slope in assay [5] was -4.4e-05 (inactive). Moreover, the slope in assay [6] is 0.00636 (inactive).
For the molecule `CC1NC2(C(=O)N(Cc3ccccc3)c3ccccc32)C2C(=O)N(c3ccccc3)C(=O)C12` (stereo not drawn), in assay [1], the cell count worked out at 643. In addition, the inhibition was -5.3% (inactive) in assay [1], -33.8% (inactive) in assay [3], 4.63% (inactive) in assay [7] and 26% (inactive) in assay [8]. Further, in assay [2], the inhibition of aggregation is 2.9% (inactive). Further, the nuclei count in assay [2] turned out to be 113%; in assay [3], 109%. Besides, the fluorescence slope in assay [4] was -0.567 (inactive). In assay [5], the NADPH fluorescence slope was -5.5e-05 (inactive). In addition, the slope in assay [6] is 0.0066 (inactive).
In the case of `Cc1cc(C(=O)NCc2ccc(S(N)(=O)=O)cc2)cs1`, the cell count in assay [1] was 321. Moreover, the inhibition in assay [1] is 4.7% (inactive); in assay [3] it was 9.5% (inactive); in assay [7] it was 13.4% (inactive); in assay [8], 10.9% (inactive). In assay [2], the inhibition of aggregation is -10.8% (inactive). The nuclei count is 108% in assay [2] and 91.3% in assay [3]. For the same molecule, in assay [4], the fluorescence slope is -0.63 (inactive). Also, in assay [5], the NADPH fluorescence slope is -2.4e-05 (inactive). For the same molecule, the slope in assay [6] is 0.00394 (inactive).
For the molecule `COc1ccc(-n2c(=O)[nH]cc(C(=O)Nc3ccc(NC(C)=O)cc3)c2=O)cc1`, the cell count in assay [1] worked out at 233. Further, the inhibition is 7% (inactive) in assay [1], 30.3% (inactive) in assay [3], 9.68% (inactive) in assay [7] and 24.1% (inactive) in assay [8]. In addition, the inhibition of aggregation in assay [2] is 22.1% (inactive). The figures for the nuclei count in assay [2] and in assay [3] were 49.8% and 85.4%, respectively. Also, the fluorescence slope in assay [4] is -0.629 (inactive). In assay [5], the NADPH fluorescence slope is 9.9e-06 (inactive). Further, the slope in assay [6] is 0.0073 (inactive).
For the molecule `Cc1ccc(-c2cc3nc4c(c(=O)n3[nH]2)CCCC4)cc1`, the cell count in assay [1] amounted to 663. Also, the inhibition is -11% (inactive) in assay [1], -69.9% (inactive) in assay [3], -9.26% (inactive) in assay [7] and -48.6% (inactive) in assay [8]. The inhibition of aggregation in assay [2] is -8.5% (inactive). In addition, the nuclei count came out at 73.1% in assay [2] and 119% in assay [3]. The fluorescence slope in assay [4] is -0.454 (inactive). For the same molecule, the NADPH fluorescence slope in assay [5] is 1.7e-05 (inactive). For the same molecule, the slope in assay [6] is 0.00436 (inactive).
Turning to `Cc1ccc(-c2nc3ncccc3o2)cc1NC(=O)c1ccco1`, in assay [1], the cell count was determined as 317. Further, the inhibition in assay [1] was 0.6% (inactive); in assay [3], -107% (inactive); in assay [7], -1.98% (inactive); in assay [8], 14.6% (inactive). The inhibition of aggregation in assay [2] was -1.4% (inactive). Further, the nuclei count in assay [2] and in assay [3] was 102% throughout. The fluorescence slope in assay [4] was -0.429 (inactive). The NADPH fluorescence slope in assay [5] was 2.8e-06 (inactive). Besides, in assay [6], the slope was 0.00563 (inactive).
For the molecule `C=COCCNC(=O)Nc1ccc(Cl)c(Cl)c1`, in assay [1], the cell count amounted to 387. Moreover, the inhibition in assay [1] is -7% (inactive); in assay [3], -170% (inactive); in assay [7], -35.4% (inactive); in assay [8], -41.6% (inactive). Besides, the inhibition of aggregation in assay [2] is 4.5% (inactive). For the same molecule, the nuclei count came to 101% in assay [2] and 119% in assay [3]. In addition, the fluorescence slope in assay [4] was -0.348 (inactive). The NADPH fluorescence slope in assay [5] was -4.7e-05 (inactive). Besides, in assay [6], the slope is 0.00498 (inactive).
For `CCSc1nc2c(c(=O)[nH]1)C(c1cccnc1)C(C(=O)OC(C)C)=C(C)N2` (stereo not drawn), the cell count in assay [1] was 500. The inhibition in assay [1] is 3.8% (inactive); in assay [3], -57.7% (inactive); in assay [7], 1.95% (inactive); in assay [8], 25.7% (inactive). In assay [2], the inhibition of aggregation was 19.4% (inactive). Besides, the nuclei count was 93.1% in assay [2] and 103% in assay [3]. In addition, the fluorescence slope in assay [4] was -0.475 (inactive). In assay [5], the NADPH fluorescence slope is -1.6e-05 (inactive). Moreover, the slope in assay [6] was 0.00631 (inactive).
